Screening data as filed in PubChem.
D3 ag – qHTS of D3 Dopamine Receptor Agonist: qHTS; D3R DiscoveRx beta-arrestin cells, luminescence, 90 min; max activation, %; hit rate 0.58% among 410,000; in the data active = max activation above about 30%
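Cells at 1500/well, incubated overnight, then treated with pinned compounds (dopamine as control) for 90 min at 37 degrees C. DiscoveRx reagent added for 30 - 60 minutes at room temperature; luminescence read.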
D1 PAM – Potentiators of Human D1 Dopamine Receptor: qHTS | HEK293 TREx D1 cells, calcium flux, dopamine EC20 potentiation | potentiation, % at 10 µM | hit rate 0.036% among 360,000 | D(1A) dopamine receptor (Homo sapiens), P21728; in the data active = potentiation above about 30%
Target sequence (P21728 whole entry, looked up): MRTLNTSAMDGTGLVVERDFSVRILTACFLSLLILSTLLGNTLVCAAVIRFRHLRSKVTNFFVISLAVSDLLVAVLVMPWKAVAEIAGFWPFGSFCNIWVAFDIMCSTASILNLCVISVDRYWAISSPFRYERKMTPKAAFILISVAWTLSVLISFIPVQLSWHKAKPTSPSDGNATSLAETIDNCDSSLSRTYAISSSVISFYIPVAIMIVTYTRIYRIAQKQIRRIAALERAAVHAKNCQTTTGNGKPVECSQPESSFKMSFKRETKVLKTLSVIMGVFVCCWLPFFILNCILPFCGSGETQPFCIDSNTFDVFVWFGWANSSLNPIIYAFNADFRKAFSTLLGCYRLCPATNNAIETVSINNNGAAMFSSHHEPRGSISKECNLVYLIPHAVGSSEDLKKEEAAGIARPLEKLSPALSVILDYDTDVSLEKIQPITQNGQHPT
D1 antag – Antagonist of Human D 1 Dopamine Receptor: qHTS. hit rate 3.2% among 360,000. HEK293 TREx D1 cells, calcium flux, dopamine EC80; hits give low values. activity change, negative = inhibition, % at 10 µM. D(1A) dopamine receptor (Homo sapiens), P21728; in the data active = activity change below about -30%
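Tetracycline-induced HEK293 T-REx cells with force-coupled D1 receptor were loaded with a no-wash calcium dye. Compound was added after a 10 s baseline and read kinetically for 180 s; EC80 dopamine was then added and calcium flux followed another 180 s.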
D1 agonist – Allosteric Agonists of the Human D1 Dopamine Receptor: qHTS; D(1A) dopamine receptor (Homo sapiens), P21728; HEK293 T-REx D1 cells, calcium flux, agonist mode; activation, % at 2 µM; hit rate 1% among 360,000; in the data active = activation above about 30%
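Inducible HEK293 T-REx D1 cells, force-coupled to calcium signalling, were plated at 4000 cells/well with tetracycline and held overnight at 30 C. After no-wash calcium dye loading, compound-evoked calcium rise over 180 s flagged agonists.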
DRD3 antagonist – qHTS of D3 Dopamine Receptor Antagonist: qHTS. max response, negative = inhibition, %. hit rate 2.5% among 360,000. D(3) dopamine receptor (Homo sapiens), P35462. D3R cells, DiscoveRx beta-arrestin luminescence, antagonist mode; hits give low values; in the data active = max response below about -50%; inconclusive = no clear call, values can overlap the other calls
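Cells expressing the human receptor were seeded at 1500 cells/well, incubated overnight at 37 degrees C in 5% CO2, then exposed to library compounds with dopamine controls for 90 minutes at 37 degrees C before luminescent detection.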
ERG-DNA inh – qHTS for Small Molecule Inhibitors of the ERG Ets/DNA interaction | Transcriptional regulator ERG (Homo sapiens), P11308 | fluorescence polarization, His-ERG Ets domain / labelled DNA | Potency, µM (series often up to 76.9 µM), hits mostly inhibitors | hit rate 0.028% among 370,000; active = well fitted inhibition curve with a large enough effect in the polarisation, with a control signal flat; inconclusive = small, poorly fitted or top-dose-only effect, or effect the other way, or a change in a side signal; inactive = no such curve, though single readings can be large or run the other way; the % refers to the polarisation;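 also: polarization taken with two DNA probes labelled with fluorescein and Texas red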
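His-tagged ERG Ets domain (1 uM in the protein solution; 300mM KCl, 50mM Tris-HCl, 1mM EDTA, 1mM DTT, pH 7.5) received compound, then a probe mix of 5 nM fluorescein-DNA and 100nM Texas-615-DNA. Fluorescence polarization was read for both dyes.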
Large screens that a line does not name were inactive; ! = not confirmed by another sample. In the library only some 6.1% were active in any assay of this set; here they are far more common.

COC(=O)c1cc2oc3ccccc3c2n1CC(=O)Nc1ccc(N(C)C)cc1	none (no result: DRD3 antagonist)
CC(C)CCSc1nc2c(c(=O)n(C)c(=O)n2C)n1Cc1ccccc1Cl	none (no result: DRD3 antagonist)
COC(=O)C1=NN[C@H](C(=O)OC)[C@H]1c1ccccc1	none
COc1ccc(Oc2ccc(C(F)(F)F)cc2NC(=O)c2ccc(C)cc2)cc1	D1 agonist 31
CCCCCCn1c(=O)n2n(c1=O)[C@@H]1CN(S(=O)(=O)c3ccc(C)cc3)C[C@]1(O)[C@@H](OC(=O)NCc1ccco1)C2	none (no result: D1 PAM, D1 antag, D1 agonist, ERG-DNA inh)
c1ccc(COc2cccc(CN3CCc4ccccc4C3)c2)cc1	DRD3 antagonist -87
Cc1ccc(NC(=O)CCN2C(=O)c3ccccc3Sc3ncccc32)c(Cl)c1	none (no result: DRD3 antagonist)
CCOC(=O)c1c(C)[nH]c(C(=O)N(C)CC(=O)Nc2ccc(OC)cc2)c1C	D1 antag -67.6
CCOC(=O)c1c(NC(=O)COc2ccc(OC)cc2)sc(C(=O)N(CC)CC)c1C	none (no result: DRD3 antagonist)
COc1ccc(CCC(=O)NC(C)C2CCCO2)cc1 (stereo unspecified)	none
Cc1c(C(=O)N2CCCC(C(F)(F)F)C2)oc2ccccc12 (stereo unspecified)	none
Cc1onc(-c2c(Cl)cccc2Cl)c1C(=O)ONC(=O)c1cc(C(F)(F)F)cc(C(F)(F)F)c1	none
CCOc1nc(C)ccc1-c1noc(-c2ccco2)n1	none
O=C(Nc1cccnc1Cl)c1cc(-c2ccc(Cl)cc2)on1	none
CCCc1nc2ccccc2c2nc(N)nn12	none
CCC1(c2ccccc2)NC(=O)N(CC#N)C1=O (stereo unspecified)	none
Cc1ccc(N/N=C(\C#N)C(N)=S)c(C)c1	D1 antag -35, D1 agonist 37
COCCn1c(Cc2ccccc2)nnc1SC(C)C(=O)NC1CC1 (stereo unspecified)	D1 antag -42.8
O=C(CCNC(=O)C1CCN(S(=O)(=O)c2ccccc2)CC1)NCCc1cccc(F)c1	none
COc1ccccc1NC(=S)NC(=O)C1CC1	D1 antag -42
Cc1cccc2cc(COC(=O)c3ccccc3)c(=O)[nH]c12	DRD3 antagonist -51
Cc1ccc(S(=O)(=O)N(CC(=O)O)Cc2ccco2)cc1	none
COc1ccc(CCNC(=O)c2nnn(-c3cccc(C)c3)c2N)cc1OC	none (no result: D1 antag)
Cc1ccc(C)c(Cn2c(=O)n(-c3ccc(F)cc3)c(=O)c3sc4ccccc4c32)c1	none (no result: DRD3 antagonist)
Cc1ccc(NC(=S)NC(=O)C2CC2)cc1Cl	D1 antag -73
CC1CCN(C2CCN(C(=O)c3ccccc3F)CC2)CC1	D1 antag -81.9
CCN1CCc2c(sc(NC(=O)Nc3ccc(Cl)c(Cl)c3)c2C(N)=O)C1	D1 agonist 418
O=C(CN1C(=O)COc2ccccc21)NCCCN1CCN(c2ccccc2F)CC1	DRD3 antagonist -90.5
O=C(Nc1ccc(Cc2ccncc2)cc1)c1cc([N+](=O)[O-])ccc1N1CCOCC1	none
CC(C)c1ccccc1OCCCN1CCCC1	DRD3 antagonist -87
Cc1cccc(C)c1NC(=O)c1ccc(-c2ccc(Cl)cc2Cl)o1	none
CCN(CC)CCNc1nc2ccccc2n1C	D1 antag -37
CCCCCCCCCCCCCCCC[n+]1cccc(C(=O)N(CC)CC)c1	D1 agonist 279, DRD3 antagonist -74!
COc1ccccc1N1CCN(CCN2C(=O)C3CCCN3C2=O)CC1 (stereo unspecified)	DRD3 antagonist -59
COC(=O)c1cc2c(C)c(C)c3ccccn3c-2c1C(=O)OC	DRD3 antagonist -51.6
CCOc1cc2[nH]c(=S)n(Cc3ccc(C(=O)NCCCN(CC)CC)cc3)c(=O)c2cc1OCC	none
O=C(/C=C/c1ccc(S(=O)(=O)N2CCOCC2)cc1)N(CCO)Cc1ccccc1	none
Cc1ccc(S(=O)(=O)NCC(=O)OCCOc2cccc(Cl)c2)cc1	D1 PAM 40
Cc1ccc(S(=O)(=O)N2CCC(C(=O)N[C@@H](Cc3ccccc3)C(=O)O)CC2)cc1	D3 ag 37.1
COCCC1CCCCN1C(=O)c1cc(COc2cccc(C(C)=O)c2)on1 (stereo unspecified)	D1 antag -49
CCCCCN1C(=O)/C(=C/c2c(N3CCc4ccccc4C3)nc3ccccn3c2=O)SC1=S	none (no result: D1 PAM, D1 antag, D1 agonist)
Cc1ccc(NC(=O)c2cccc(N3C(=O)C4C5C=CC(C5)C4C3=O)c2)cc1C (stereo unspecified)	none
COCc1ccc(CN2CCC(CO)(CC3CCCCO3)CC2)o1 (stereo unspecified)	D1 antag -40
CCc1ccc(CNC(=O)c2c3c(nc4ccccc24)C(=O)N(C2CCCCC2)C3)cc1	none (no result: DRD3 antagonist)
COc1ccc(C(C(=O)NCC2CCCO2)N(C(=O)CNC(=O)c2ccco2)c2cc(C)cc(C)c2)cc1OC (stereo unspecified)	none
CC(=O)N1c2ccccc2C(C)(c2ccc(C)cc2)CC1(C)C (stereo unspecified)	D1 agonist 56 (no result: DRD3 antagonist)
Cc1c(N/C=C/C(=O)C(F)(F)F)c(=O)n(-c2ccccc2)n1C	none
O=C(OCCN1CCN(c2ncc(C(F)(F)F)cc2Cl)CC1)c1ccc(Cl)cc1	DRD3 antagonist -83.1
COc1ccc(OC)c(CNS(=O)(=O)c2cc(-c3onc(C)c3C)ccc2C)c1	D1 antag -38 (no result: DRD3 antagonist)
CCN(CC)S(=O)(=O)c1ccc2nc(NC(=O)c3ccco3)sc2c1	none
Cc1cccc(N2CCN(S(=O)(=O)c3ccc4c(c3)CC(C)N4C(=O)C3CC3)CC2)c1C (stereo unspecified)	none
CCOC(=O)c1sc(Nc2cccc(C)c2C)nc1C	D1 agonist 31 (no result: D3 ag, DRD3 antagonist, ERG-DNA inh)
CCS(=O)(=O)c1ccc2oc(SCC(=O)NCCC3=CCCCC3)nc2c1	DRD3 antagonist -51
O=C(N/N=C/c1ccco1)c1cc(-c2ccc3ccccc3c2)n[nH]1	D1 PAM 43.0, DRD3 antagonist -74.9
